The source of these data is PubChem BioAssay AID463173 (ICCB-Longwood Screening Facility, Harvard Medical School, 2010).

Hit rate of the full screen: of about 52,000 compounds, about 1,700 (3.3%) were called active. The list comes from a sample in which actives are over-represented; it also holds similar structures and randomly drawn compounds. A number with no mark means an inactive call. Cut-off read from the data, not from the text of the source: active = survival mostly below about 52% (no sharp cut-off); inactive = mostly above about 56%.

The test system of this assay is Wild type. Put plainly: growth inhibition of S. aureus wild type versus tarO mutant, primary screen, teichoic acid synthesis inhibitors, RN4220, OD600 (AID 463173). The note with it: S. aureus RN4220 wild type/DeltatarO growth, OD600, 18 h, active compounds read low, screened at 18.75 µg/mL (by protocol).
Take `CCOc1ccc(C(=O)CSc2nnc3cc(C)c4ccccc4n23)cc1`: the survival was 85%.
Consider `COc1ccc(C(=O)CC2(O)C(=O)N(CCc3ccccc3)c3ccc(Br)cc32)cc1OC` (configuration not stated), for which the survival was 65%.
Under `Cc1ccc(CN2C(=O)c3ccccc3Sc3ccc(C(=O)NCc4ccco4)cc32)cc1` stands 55%; under `Cc1ccc(C(=O)Nc2nnc(S(=O)(=O)N3c4ccccc4CC3C)s2)cc1` (configuration not stated), 38%; under `CCCS(=O)(=O)NCCc1sc2nc(-c3ccc(F)cc3)nn2c1C`, 60%.
Under `CCN(CC)C(=O)c1c(NC(=O)c2cccc(C)c2)sc2c1CCC(C)C2` (configuration not stated) stands 2% (active); under `Cc1cc(C)n2c(SCC(=O)N(C)C3CCCCC3)nnc2n1`, 101%.
Under `Cc1ccc(S(=O)(=O)N2CCCc3cc(NC(=O)c4ccc(C(F)(F)F)cc4)ccc32)cc1` stands 110%; under `CCOC(=O)Cn1c(=O)n(-c2ccccc2OC)c2nc(-c3ccc(C(C)C)cc3)nc(C(N)=O)c21`, 82%.
Consider `CC(C)Oc1ccc(CNC(=O)c2sc3ncccc3c2-n2cccc2)cc1`, for which the survival was 64%.
Under `Cn1cc(S(=O)(=O)N2CCCCC2)cc1C(=O)N1CCN(c2ccc(F)cc2)CC1` stands 65%.
The same measure for `COc1cc(C2C(=O)N(C3CCCCC3)CC(=O)N2CCC2=CCCCC2)ccc1OC(C)C` (configuration not stated): 135%; for `CCOC(=O)c1c(NC(=O)COc2ccc(C(C)(C)C)cc2)sc2c1CCCC2`: 69%; for `COC(=O)c1scc(-c2ccc(C)cc2)c1S(=O)(=O)N1CCN(c2ccccc2)CC1`: 64%.
For the compound `CC(C)COc1ccc(C(=O)N2CCC(c3nc4ccccc4s3)CC2)cc1`, the survival was 42%.
The same measure for `CC(C)(C)OC(=O)N1CCC(c2c(C(=O)NCc3cccs3)cnn2-c2ccc(F)cc2F)CC1`: 81%.
Turning to `O=C(NCc1cccc(F)c1)c1ccc(NC(=O)c2nsc3ccccc23)cc1`, the survival is -4% (active).
Regarding `Cc1cc(C)c2c(NC(=O)c3ccccc3Cl)c(C(=O)Nc3ccc(C)c(C)c3)sc2n1`, the survival is 64%.
The same measure for `Cc1ccc(-n2c(=O)c3c(C)c(C(=O)N(C)C)sc3n(Cc3ccccc3C)c2=O)cc1C`: 73%.
Regarding `Cc1cc(C)cc(OCC(=O)Nc2ccc(-c3nc4ccccc4s3)cc2)c1`, the survival was 88%.
`Cc1cc2c(cc1S(=O)(=O)NCc1ccc(F)cc1)n(C)c(=O)c(=O)n2C`: the survival is 85%.
Under `Cc1nc2c(C(=O)NCCc3ccc(Cl)cc3)c[nH]n2c(=O)c1Cc1ccccc1F` stands -11% (active); under `CCOC(=O)c1cccc(NC(=O)CCSCCc2ccccn2)c1`, 68%; under `Fc1cc(Br)ccc1Nc1c2c(nc3nc(-c4cccs4)nn13)CCCC2`, 0% (active).
The same measure for `CC(=O)c1ccc(NS(=O)(=O)c2cnc(N)nc2)cc1`: 1% (active); for `Cc1cccc(C(=O)Nc2ccc(OCc3cc(=O)n4ccc(C)cc4n3)cc2)c1`: 55%; for `O=C(NCc1ccc(Cl)cc1)c1cc2c(s1)-c1ccccc1SC2`: 62%.
Consider `CCOC(=O)c1c(S(=O)(=O)N2CCCC(C(=O)N3CCN(c4cc(C)ccc4C)CC3)C2)c(C)n(C)c1C` (configuration not stated), for which the survival is 72%.
Turning to `CC(=O)N1CCc2c(sc3c2c(=O)n(Cc2ccccc2)c(=O)n3Cc2ccccc2Cl)C1`, the survival was 98%.
Under `CCOC(=O)C1CCN(S(=O)(=O)c2ccc3c(c2)NC(=O)C(C)C(=O)N3)CC1` (configuration not stated) stands 114%.
The same measure for `CCOc1ccc(/C=C/C(=O)Nc2sc3c(c2C(=O)OC)C(C(=O)OC)CC3)cc1` (configuration not stated): 75%; for `CCCC(=O)C1=C(c2ccc(C)cc2)N(C(=O)CCC)n2cnnc2S1`: 134%.
Under `Cc1oc2ncn(CC(C)C)c(=O)c2c1C(=O)NCCCN1CCCCC1` stands 73%; under `CC1=C(C(=O)NCc2cccc(F)c2)C2(CCCCCC2)OC1=O`, 65%.
On to `O=S(=O)(NCc1nc2cccnc2n1Cc1ccccc1Cl)c1ccc2c(c1)CCCC2`, for which the survival is 73%.
Under `CCN(C(=O)Cn1nc(Cc2ccncc2)c2ccccc2c1=O)c1ccc(OC)cc1` stands 74%.
The same measure for `Cc1ccc(C2=CC(c3ccc(Cl)cc3)n3nc(-c4ccc(C)cc4)nc3N2)cc1` (configuration not stated): 1% (active); for `CCc1nc2sc3c(N4CCCCC4)ncnc3c2c2c1CCCC2`: 136%; for `Cc1c(C(=O)Nc2ccc(-n3c(C)nc4ccccc4c3=O)cc2)cccc1[N+](=O)[O-]`: 80%.
As to `COc1ccc(-c2nnc(SCc3cccc(Cl)c3)o2)cc1`, the survival is 13% (active).
Under `CN1c2ccccc2Oc2nnc(N3CCN(Cc4ccccc4)CC3)cc21` stands 110%; under `CCOC(=O)c1cnc2c(ccc3ccccc32)c1Nc1ccccc1O`, 74%.
Regarding `CC1CCCC(C)N1C(=O)c1ccccc1N` (configuration not stated), the survival was 108%.
Under `CCOC(=O)c1cnc2ccc(OC)cc2c1Nc1ccc(OCc2ccccc2Cl)cc1` stands 6% (active).
With `Cc1cccc(-n2nc(C)c(C(=O)N3CCN(c4ccccc4)CC3)c2-n2cccc2)c1`, the survival is 53%.
Consider `CC(C)(C)OC(=O)N1CCC(c2c(C(=O)Nc3ccc4c(c3)OCCO4)cnn2-c2ccc(F)cc2)CC1`, for which the survival was 69%.
The same measure for `COc1ccccc1-c1nnc(SCC(=O)c2ccc(Cl)cc2)n1-c1ccccc1`: 0% (active).
With `Cc1ccc(C(C)C)c(OCCCn2c(=O)oc3ccccc32)c1`, the survival is -2% (active).
Consider `CS(=O)(=O)N(CC(=O)N1CCCC1)c1cccc(Cl)c1Cl`, for which the survival was 97%.
Take `COc1ccc(-c2cc(C(F)(F)F)nc(SCCC(=O)N3CCN(C)CC3)n2)cc1`: the survival is 108%.
With `Cc1cc(OC(C)C(=O)Nc2sc3c(c2C(N)=O)CCCC3)ccc1Cl` (configuration not stated), the survival was 82%.
Take `Cc1ccccc1Nc1c(-c2ccncc2)nc2ccc(Cl)cn12`: the survival was 128%.
The same measure for `O=C(NCCn1cc(SCc2cccc(F)c2)c2ccccc21)c1cccc(C(F)(F)F)c1`: 8% (active); for `CCOc1ccc(CNC(=O)c2cc3c(=O)n(Cc4cccs4)ccc3nc2C)cc1`: 118%; for `CCc1ccc(Cn2c(CNS(=O)(=O)c3ccc([N+](=O)[O-])cc3)nc3cccnc32)cc1`: 0% (active).
On to `OCc1cnc(SCc2ccc(F)cc2)n1Cc1ccc(F)cc1`, for which the survival was 85%.
The same measure for `CCC(=O)N1CCc2cc(S(=O)(=O)NC(CC(C)C)C(=O)NCCc3ccccc3)ccc21` (configuration not stated): 127%.
Under `Cc1ccc(NC(=O)C2(c3cccs3)CCOCC2)cc1Cl` stands 75%.
As for `O=C(c1cccn1-c1nnc(N2CCCC2)s1)N1CCN(c2ccccc2)CC1`, the survival was 19%.
As to `O=C(COCc1cc(-c2cccs2)on1)N1CCN(c2ccccc2)CC1`, the survival is 68%.
For the compound `Cc1ccc2c(=O)cc(C(=O)Nc3nc4ccc(Cl)cc4s3)oc2c1`, the survival is 65%.
Under `CCOc1ccc(-c2c(C)nn3c(-c4ccccc4)c(C(=O)NCCOC)cnc23)cc1OCC` stands -6% (active); under `COc1ccc(-c2noc(CC(=O)N(C)c3ccccc3F)n2)cc1`, 84%.
Turning to `Cc1ccc2c(c1)C(c1ccccc1)N(C(=O)c1ccc(S(=O)(=O)N3CCCCC3)cc1)CC(=O)N2` (configuration not stated), the survival is 86%.
In the case of `COc1ccc(CC(=O)NCCc2csc3nc(-c4ccccc4F)nn23)cc1`, the survival is 55%.
Under `Cc1oc(C(C)(C)C)cc1C(=O)NC(Cc1ccccc1)C(=O)O` (configuration not stated) stands 98%; under `CCCCC(=O)N1c2ccccc2C(C)(c2ccccc2)CC1(C)C` (configuration not stated), -2% (active).
The same measure for `CCc1ccc(NCc2cccn2-c2nnc(N3CCCCCC3)s2)cc1`: -1% (active); for `COc1ccc(C(CNC(=O)c2oc3cc(C)c(C)cc3c2C)N2CCCCC2)cc1` (configuration not stated): 102%.
The same measure for `CCOc1ccccc1NC(=O)CN1C(=O)C2(SCC(=O)N2c2cccc(F)c2)c2ccccc21` (configuration not stated): 97%; for `CN(C)c1ccc(-c2nc(-c3cccs3)c(-c3cccs3)[nH]2)cc1`: 65%; for `CC1CCC(Nc2nc3c(-c4cccc(C(F)(F)F)c4)nnn3c3ccccc23)CC1` (configuration not stated): -1% (active).
Turning to `COc1ccc(NC(=O)c2csc3c2CCCCC3)cc1`, the survival is 72%.
Consider `CC1CCN(c2ncnc3c2nnn3C)CC1`, for which the survival is 83%.
Take `CCN1CCN(c2cc3c(cc2F)c(=O)c(S(=O)(=O)c2cc(C)cc(C)c2)cn3CC)CC1`: the survival was -3% (active).
For `O=C(CS(=O)(=O)c1cccc2nsnc12)Nc1cc(F)ccc1F`, the survival was 97%.
Regarding `CCOc1ccc(Nc2c(S(=O)(=O)c3ccccc3)cnc3ccc(CC)cc23)cc1`, the survival was 4% (active).
The same measure for `COc1ccc(-c2nc(S(=O)(=O)c3ccccc3)c(N3CCC(C)CC3)o2)cc1`: 89%; for `CCn1c(=O)c2cc(C(=O)NCCCN3CCN(C)CC3)sc2c2ccccc21`: 124%; for `Cc1cc(C)cc(OCc2cc(=O)n3c(-c4ccccc4)csc3n2)c1`: 88%.
Consider `O=C(CSc1nnc(-c2ccccc2)c(-c2ccccc2)n1)Nc1ccccc1Cl`, for which the survival was 70%.
In the case of `CCc1ccccc1N1CC(c2nc3ccccc3n2CCCCOc2ccccc2)CC1=O` (configuration not stated), the survival was 19% (active).
With `COc1ccc(-c2nc3ccccc3n3c(-c4cccc(C)c4)c4c(=O)n(C)c(=O)n(C)c4c23)cc1OC`, the survival is 77%.
Under `Cc1cc(C)c(NC(=O)c2cc(C)nc3c2c(C)nn3-c2cccc(F)c2)c(C)c1` stands 83%.
Regarding `O=C(NC1CCCCC1)c1ccco1`, the survival was 102%.
Consider `CC(=O)N1CCc2cc(Br)cc(S(=O)(=O)CCC(=O)N3CCN(c4cccc(C)c4C)CC3)c21`, for which the survival is 77%.
Under `CCOC(=O)C1CCN(S(=O)(=O)c2cc3c4c(c2)C(C)C(=O)N4CCC3)CC1` (configuration not stated) stands 88%; under `CCOc1ccc(-c2nnc(SCC(=O)Nc3cccc(OC)c3)nc2-c2ccc(OCC)cc2)cc1`, -3% (active).
In the case of `CCc1ccc(NC(=O)Cn2c(=O)n(CCCCC(=O)NCc3ccccc3Cl)c(=O)c3ccccc32)cc1`, the survival was 90%.
`CC(=O)N1CCc2c(sc3c2c(=O)n(-c2ccccc2)c(=O)n3CC(=O)c2ccc(F)cc2)C1`: the survival is 91%.
`Cc1cccc(-c2nc(CCNC(=O)c3ccc(Br)o3)cs2)c1`: the survival is 69%.
The same measure for `Cc1ccc(OCC(=O)Nc2ccc3nc(SCC(=O)N4CCCC4)sc3c2)cc1`: 91%.
